Reference: PubChem BioAssay (NCATS)
Results filed as inconclusive are left out. Active and inactive are the calls of the source. The call rests on the fitted dose curve; in most records, active means well fitted curve in the direction sought with a large enough effect; inconclusive means small, poorly fitted or top-dose-only effect, or another doubt; inactive means no such curve, though single readings can be large; an effect the other way counts as inactive or inconclusive.

Columns and labels:
[1] = qHTS to identify inhibitors of the type 1 interferon - major histocompatibility complex class I in skeletal muscle: primary screen against the NCATS Pharmaceutical Collection (AID 1347407);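 further: luminescence of HiBiT knocked into endogenous HLA-B as interferon-induced MHC class I level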
In short: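 A qHTS format is used: 8-point, 1:5 compound series with 46 uM top final concentration, applied alongside 4 ng/ml IFN-beta to HLA-B*08:01-HiBiT knock-in myoblasts. Luminescence is measured after 24 h treatment.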

[2] = biological target: Protein phosphatase 1D (Homo sapiens) (UniProt O15297); assay: RapidFire Mass Spectrometry qHTS Assay for Modulators of WT P53-Induced Phosphatase 1 (WIP1) (AID 1347424);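 further: amount of dephosphorylated VEPPL-S-QETFS peptide product formed by WIP1; series mostly up to about 63 µM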
Chain of Protein phosphatase 1D (Homo sapiens) (O15297 whole entry, looked up): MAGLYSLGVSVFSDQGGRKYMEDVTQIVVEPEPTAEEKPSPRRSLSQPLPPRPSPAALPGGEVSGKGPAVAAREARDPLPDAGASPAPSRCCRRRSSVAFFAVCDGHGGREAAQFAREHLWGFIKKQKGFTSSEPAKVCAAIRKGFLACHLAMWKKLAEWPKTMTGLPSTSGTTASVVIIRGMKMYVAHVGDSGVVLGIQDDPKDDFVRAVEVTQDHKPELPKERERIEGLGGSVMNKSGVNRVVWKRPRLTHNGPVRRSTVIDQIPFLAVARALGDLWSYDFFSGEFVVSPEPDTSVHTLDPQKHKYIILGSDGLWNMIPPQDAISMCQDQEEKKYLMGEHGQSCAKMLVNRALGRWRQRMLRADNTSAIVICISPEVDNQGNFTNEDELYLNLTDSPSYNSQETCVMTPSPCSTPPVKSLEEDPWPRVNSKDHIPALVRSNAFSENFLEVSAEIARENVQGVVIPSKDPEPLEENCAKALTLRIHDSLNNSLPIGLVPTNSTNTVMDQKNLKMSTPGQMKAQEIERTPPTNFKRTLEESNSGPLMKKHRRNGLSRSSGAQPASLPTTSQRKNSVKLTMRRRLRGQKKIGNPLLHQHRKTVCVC
In short: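 RapidFire mass spectrometry measured dephosphorylated peptide after 5 min room-temperature reaction of 2 uM VEPPL-pS-QETFS with 10 nM WIP1 (50 mM Tris-HCl pH 7.5, 30 mM MgCl2, 0.1 mM EGTA, BSA), following 1 hr compound preincubation; 1 uM isotope-labelled product standard.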

[3] = Primary qHTS for inhibitors of La Crosse Virus (LACV) - induced cell death in SH-SY5Y cells (AID 1508616);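 further: top concentration of the series differs between compounds; higher means more rescue of cells from virus-induced death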
In short: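 Screening measures cell viability in LACV-infected SH-SY5Y cultures. Compound was added before virus (0.01 MOI), and ATP was detected by luminescence 6 days later.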

[4] = biological target: Calcium and integrin-binding protein 1 (Homo sapiens) (UniProt Q99828); assay: Primary qHTS for Identification of Calcium Integrin Binding Protein 1 (CIB1) Competitor (AID 1508620);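 further: GST tagged CIB1 binding a fluorescein labelled alphaIIb integrin peptide tracer; top concentration of the series differs between compounds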
Chain of Calcium and integrin-binding protein 1 (Homo sapiens) (Q99828 whole entry, looked up): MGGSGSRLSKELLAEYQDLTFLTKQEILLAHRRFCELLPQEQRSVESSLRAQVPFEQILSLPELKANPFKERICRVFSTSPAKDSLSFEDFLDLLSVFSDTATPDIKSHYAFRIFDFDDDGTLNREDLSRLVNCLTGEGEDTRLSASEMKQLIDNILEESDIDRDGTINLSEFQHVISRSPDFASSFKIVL
In short: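 CIB1-GST (1 uM final) and compound incubated 15 min at room temperature before adding FITC-alphaIIb peptide tracer (100 nM final). Competition for binding read by fluorescence polarization (ex 480, em 540) after another 15 min at room temperature.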

[5] = biological target: Protein phosphatase 1D (Homo sapiens) (UniProt O15297); assay: Rhodamine-PBP qHTS Assay for Modulators of WT P53-Induced Phosphatase 1 (WIP1) (AID 1347425)
In short: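 5 nM WIP1 + 10 uM Rh-PBP, 50 mM Tris pH 7.5, 30 mM MgCl2, 1 mM TCEP, 0.1 mM EGTA, BSA; cpds pinned, 1 hr RT; + 10 uM phosphopeptide; fluorescence 1-min reads x 11 min; delta = f1 - f0.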

[6] = Primary qHTS for small molecule stabilizers of the endoplasmic reticulum resident proteome: Secreted ER Calcium Modulated Protein (SERCaMP) assay (AID 1508630)
In short: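 The SH-SY5Y reporter protocol was run at 3 concentrations up to 38.3 uM (primary) or 11 concentrations (follow-up): 16 h compound, 100 nM thapsigargin for 4 h, then extracellular luciferase luminescence.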

[7] = Counterscreen qHTS for small molecule stabilizers of the endoplasmic reticulum resident proteome: GLuc-NoTag assay (AID 1508627);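 further: SH-SY5Y cells given compound then 100 nM thapsigargin to empty ER calcium; series mostly up to about 76 µM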
In short: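 Counterscreen line: SH-SY5Y-GLuc-NoTag cells, treated with compound 19 hr before a 4 hr, 100 nM thapsigargin calcium depletion. Secreted Gaussia luciferase in the medium was measured by luminescence after coelenterazine was added (0.07x final), with cells unlysed.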

Measured: Potency

CNC(=O)CN(CCN(CCN(CC(=O)[O-])CC(=O)NC)CC(=O)[O-])CC(=O)[O-].O.[Gd+3]
inactive: [1] | [2] | [3] | [4]

N[C@H](Cc1c[nH]c2ccccc12)C(=O)O
not listed: [2] | [7]
inactive: all other assays above

CC(C)COC(=O)c1ccc(N)cc1
inactive: [1] | [2] | [3] | [4]

CC(C)N=C(N)/N=C(\N)Nc1ccc(Cl)cc1
not listed: [2] | [6]
inactive: all other assays above

CCCCCC=CCC=CCCCCCCCC(=O)OCC
not listed: [5] | [7]
inactive: all other assays above

COc1cc(/C=C/C(=O)O[C@H]2CC[C@]34C[C@]35CC[C@]3(C)[C@@H]([C@H](C)CCC=C(C)C)CC[C@@]3(C)[C@@H]5CC[C@H]4C2(C)C)ccc1O
inactive: [1] | [2] | [3] | [4]

CC(=O)[C@H]1CC[C@H]2[C@@H]3C[C@H](C)C4=CC(=O)CC[C@]4(C)[C@H]3[C@@H](O)C[C@]12C
not listed: [5] | [7]
inactive: all other assays above

O=C1OCCN1/N=C/c1ccc([N+](=O)[O-])o1
inactive: [1] | [5] | [3] | [4]

CC(=O)c1ccc2c(c1)N(CCCN1CCC(CCO)CC1)c1ccccc1S2
not listed: [2] | [6]
inactive: all other assays above

CC1(C)OC[C@@H](COC(=O)CCc2ccc(OC[C@@H](O)CNCCNC(=O)N3CCOCC3)cc2)O1
not listed: [5] | [7]
inactive: all other assays above

C[C@H](O)C(=O)Nc1c(I)c(C(=O)NC(CO)CO)c(I)c(C(=O)NC(CO)CO)c1I
inactive: [1] | [2] | [3] | [4]
